Data: PubChem BioAssay (EPA / NIEHS)
Results filed as inconclusive are left out. A structure can be active in one record and inactive in another. Calls of active or inactive are those of the source. The calls were made as follows, unless noted: active = hit-call score of the fitted dose curve at least 0.9, where 1 is the maximum; inconclusive = response in the unintended direction; inactive = score below 0.9.

Tests used:
[1] = ATG_GAL4_TRANS: Attagene TRANS-FACTORIAL HepG2 Assay for GAL4 (Internal Marker) (AID 2282976); conditions: HepG2 Attagene TRANS GAL4 internal marker reporter
Summary of the method: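 HepG2 cells transiently transfected with multiplexed GAL4-UAS reporter constructs were dosed for 24 h. Reporter mRNA was measured by RT-PCR, 6-FAM primer extension, HpaI digestion and capillary electrophoresis, and gain of signal was fitted relative to DMSO.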

[2] = biological target: Glucocorticoid receptor (Homo sapiens) (UniProt P04150); assay: ATG_GR_TRANS: Attagene TRANS-FACTORIAL HepG2 Assay for human Glucocorticoid Receptor (GR) (AID 2282978); conditions: HepG2 Attagene TRANS GR reporter, mRNA transcription;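 also: activators score as hits since higher reporter transcript over DMSO is fitted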
Sequence of Glucocorticoid receptor (Homo sapiens) (P04150 whole entry, looked up, the tested form may be a part): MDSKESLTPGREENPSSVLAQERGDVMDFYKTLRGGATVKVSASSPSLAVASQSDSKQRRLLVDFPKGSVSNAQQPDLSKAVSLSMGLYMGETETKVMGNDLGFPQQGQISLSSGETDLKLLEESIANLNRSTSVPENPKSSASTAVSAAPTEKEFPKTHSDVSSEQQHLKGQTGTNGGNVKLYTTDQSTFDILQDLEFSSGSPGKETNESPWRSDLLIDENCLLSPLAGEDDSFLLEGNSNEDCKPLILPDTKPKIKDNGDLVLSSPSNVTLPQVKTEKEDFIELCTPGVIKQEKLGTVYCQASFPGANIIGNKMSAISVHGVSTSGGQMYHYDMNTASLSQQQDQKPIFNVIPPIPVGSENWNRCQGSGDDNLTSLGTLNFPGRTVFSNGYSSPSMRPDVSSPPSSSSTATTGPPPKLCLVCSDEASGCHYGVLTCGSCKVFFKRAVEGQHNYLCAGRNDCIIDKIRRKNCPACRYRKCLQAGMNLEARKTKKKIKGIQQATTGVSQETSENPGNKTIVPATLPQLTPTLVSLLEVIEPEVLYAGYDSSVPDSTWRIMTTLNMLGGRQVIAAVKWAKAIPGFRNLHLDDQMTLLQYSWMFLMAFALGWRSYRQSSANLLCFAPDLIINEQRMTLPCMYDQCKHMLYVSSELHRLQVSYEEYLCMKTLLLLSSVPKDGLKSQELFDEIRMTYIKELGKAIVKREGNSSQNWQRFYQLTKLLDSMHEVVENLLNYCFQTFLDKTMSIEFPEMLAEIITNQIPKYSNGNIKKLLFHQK
Summary of the method: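 Transient MRTU transfection of HepG2 (GAL4-UAS reporters, exogenous NR-GAL4 chimeras), 24 h dosing. Readout: reporter transcript via RT-PCR + capillary electrophoresis fluorescence. Positive direction vs DMSO baseline.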

[3] = biological target: Oxysterols receptor LXR-beta (Homo sapiens) (UniProt P55055); assay: ATG_LXRb_TRANS: Attagene TRANS-FACTORIAL HepG2 Assay for human Liver X Receptor beta (LXRb) (AID 2282981); conditions: HepG2 Attagene TRANS GAL4-LXRb reporter, mRNA
Sequence of Oxysterols receptor LXR-beta (Homo sapiens) (P55055 whole entry, looked up, the tested form may be a part): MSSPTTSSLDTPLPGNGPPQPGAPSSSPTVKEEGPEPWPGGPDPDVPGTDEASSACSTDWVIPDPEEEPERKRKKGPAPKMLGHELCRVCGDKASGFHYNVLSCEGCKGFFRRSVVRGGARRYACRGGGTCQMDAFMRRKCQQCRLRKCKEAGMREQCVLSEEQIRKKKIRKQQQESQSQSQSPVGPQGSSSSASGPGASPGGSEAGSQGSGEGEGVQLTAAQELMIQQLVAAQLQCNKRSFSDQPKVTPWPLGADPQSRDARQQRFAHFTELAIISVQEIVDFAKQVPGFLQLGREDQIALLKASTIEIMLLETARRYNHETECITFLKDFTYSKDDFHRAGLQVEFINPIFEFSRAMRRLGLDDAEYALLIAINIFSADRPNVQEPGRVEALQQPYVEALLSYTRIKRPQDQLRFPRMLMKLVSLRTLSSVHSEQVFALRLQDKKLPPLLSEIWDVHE
Summary of the method: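 Readout: fluorescent reporter mRNA fragments resolved by capillary electrophoresis after RT-PCR. System: transiently transfected human HepG2, exogenous LXRb-Gal4 chimera driving GAL4-UAS reporter, 24 h dosing. Activity fitted upward against DMSO baseline.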

[4] = biological target: Hepatocyte nuclear factor 4-alpha (Homo sapiens) (UniProt P41235); assay: ATG_HNF4a_TRANS: Attagene TRANS-FACTORIAL HepG2 Assay for human Hepatocyte Nuclear Factor 4 alpha (HNF4a) (AID 2282982); conditions: HepG2 HNF4a transactivation reporter, mRNA readout
Sequence of Hepatocyte nuclear factor 4-alpha (Homo sapiens) (P41235 whole entry, looked up): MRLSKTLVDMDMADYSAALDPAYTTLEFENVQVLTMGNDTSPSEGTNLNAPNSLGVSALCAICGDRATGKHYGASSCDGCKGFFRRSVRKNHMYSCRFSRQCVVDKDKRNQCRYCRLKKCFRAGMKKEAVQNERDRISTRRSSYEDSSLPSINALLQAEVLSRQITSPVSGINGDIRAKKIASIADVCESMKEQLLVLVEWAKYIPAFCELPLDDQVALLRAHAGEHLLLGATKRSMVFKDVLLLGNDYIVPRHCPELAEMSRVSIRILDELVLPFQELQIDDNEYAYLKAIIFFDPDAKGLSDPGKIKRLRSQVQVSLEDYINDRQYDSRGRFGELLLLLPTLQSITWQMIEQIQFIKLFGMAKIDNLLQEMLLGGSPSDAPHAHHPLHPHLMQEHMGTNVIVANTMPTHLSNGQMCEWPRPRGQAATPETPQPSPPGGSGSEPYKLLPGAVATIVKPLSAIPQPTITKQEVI
Summary of the method: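 Transient MRTU transfection of HepG2, 24 h dosing. Readout: reporter mRNA via RT-PCR + capillary electrophoresis, fluorescence; activity fit upward relative to DMSO control.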

[5] = ATG_M_32_TRANS: Attagene TRANS-FACTORIAL HepG2 Assay for M32 Transcription Factor (Internal Marker) (AID 2282984); conditions: HepG2 Attagene TRANS M32 internal marker reporter
Summary of the method: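 Read-out: fluorescent reporter cDNA fragments resolved by capillary electrophoresis after RT-PCR of total RNA. Transfected HepG2 cells were exposed to chemical for 24 h. Activity scored in the positive direction relative to DMSO.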

[6] = biological target: Nuclear receptor subfamily 4 group A member 2 (Homo sapiens) (UniProt P43354); assay: ATG_NURR1_TRANS: Attagene TRANS-FACTORIAL HepG2 Assay for human Nuclear Receptor Related Protein 1 (NURR1) (AID 2282985); conditions: HepG2 Attagene TRANS reporter, mRNA readout
Sequence of Nuclear receptor subfamily 4 group A member 2 (Homo sapiens) (P43354 whole entry, looked up, the tested form may be a part): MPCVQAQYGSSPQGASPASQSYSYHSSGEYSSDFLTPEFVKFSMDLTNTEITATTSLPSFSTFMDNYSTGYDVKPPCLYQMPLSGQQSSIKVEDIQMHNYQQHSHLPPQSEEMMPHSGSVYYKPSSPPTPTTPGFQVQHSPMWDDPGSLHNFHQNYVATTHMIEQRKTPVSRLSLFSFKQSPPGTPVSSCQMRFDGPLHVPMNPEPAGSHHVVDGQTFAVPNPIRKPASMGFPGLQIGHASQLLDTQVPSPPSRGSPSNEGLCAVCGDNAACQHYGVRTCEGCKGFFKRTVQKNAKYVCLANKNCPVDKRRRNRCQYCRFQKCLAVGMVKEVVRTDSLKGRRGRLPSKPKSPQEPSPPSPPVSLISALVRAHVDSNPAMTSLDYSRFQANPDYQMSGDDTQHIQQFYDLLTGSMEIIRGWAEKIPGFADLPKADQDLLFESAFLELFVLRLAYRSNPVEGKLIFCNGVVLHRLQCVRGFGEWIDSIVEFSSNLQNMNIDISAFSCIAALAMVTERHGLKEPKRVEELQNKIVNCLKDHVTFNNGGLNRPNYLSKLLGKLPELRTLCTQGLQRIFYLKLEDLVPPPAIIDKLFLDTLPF
Summary of the method: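 Read-out: reporter mRNA induction by RT-PCR plus capillary electrophoresis with fluorescence detection, after 24 h dosing of transfected HepG2 cells. Exogenous NR-Gal4 chimera activity drives GAL4-UAS reporter; activity fitted upward versus DMSO.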

[7] = biological target: Transcriptional activator Myb (Homo sapiens) (UniProt P10242); assay: ATG_Myb_CIS: Attagene CIS-FACTORIAL HepG2 Assay for human Myeloblastosis (Myb) Proto-Oncogene Transcription Factor (AID 2282986; active = hit-call score of the fitted dose curve at least 0.9, where 1 is the maximum; inactive = score below 0.9); conditions: HepG2 Attagene CIS-FACTORIAL Myb reporter transcription; actives raise or lower the signal
Sequence of Transcriptional activator Myb (Homo sapiens) (P10242 whole entry, looked up): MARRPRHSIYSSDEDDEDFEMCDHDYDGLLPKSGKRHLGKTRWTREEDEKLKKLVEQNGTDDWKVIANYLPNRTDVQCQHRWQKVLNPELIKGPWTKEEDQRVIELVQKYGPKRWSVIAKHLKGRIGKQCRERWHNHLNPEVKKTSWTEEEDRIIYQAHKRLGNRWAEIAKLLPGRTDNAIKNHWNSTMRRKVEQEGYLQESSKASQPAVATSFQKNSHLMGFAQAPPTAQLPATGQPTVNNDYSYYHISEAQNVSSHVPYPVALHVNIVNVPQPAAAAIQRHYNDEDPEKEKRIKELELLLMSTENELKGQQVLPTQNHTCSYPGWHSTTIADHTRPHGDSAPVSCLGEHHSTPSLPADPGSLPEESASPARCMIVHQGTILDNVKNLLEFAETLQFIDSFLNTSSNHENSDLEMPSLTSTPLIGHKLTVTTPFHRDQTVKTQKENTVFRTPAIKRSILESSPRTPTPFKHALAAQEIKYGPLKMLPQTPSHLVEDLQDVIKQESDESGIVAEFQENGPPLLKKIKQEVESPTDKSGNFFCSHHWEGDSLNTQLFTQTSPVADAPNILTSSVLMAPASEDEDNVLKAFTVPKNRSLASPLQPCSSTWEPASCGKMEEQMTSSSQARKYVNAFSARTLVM
Summary of the method: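 HepG2, transient MRTU transfection (cis-element promoters, endogenous TF activity), 24 h compound exposure. Readout: reporter mRNA via RT-PCR, 6-FAM labeling, HpaI digest, capillary electrophoresis. Gain/loss fit vs DMSO.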

[8] = biological target: Oxysterols receptor LXR-alpha (Homo sapiens) (UniProt Q13133); assay: ATG_LXRa_TRANS: Attagene TRANS-FACTORIAL HepG2 Assay for human Liver X Receptor alpha (LXRa) (AID 2282980); conditions: HepG2 Attagene TRANS reporter, LXRa transactivation
Sequence of Oxysterols receptor LXR-alpha (Homo sapiens) (Q13133 whole entry, looked up, the tested form may be a part): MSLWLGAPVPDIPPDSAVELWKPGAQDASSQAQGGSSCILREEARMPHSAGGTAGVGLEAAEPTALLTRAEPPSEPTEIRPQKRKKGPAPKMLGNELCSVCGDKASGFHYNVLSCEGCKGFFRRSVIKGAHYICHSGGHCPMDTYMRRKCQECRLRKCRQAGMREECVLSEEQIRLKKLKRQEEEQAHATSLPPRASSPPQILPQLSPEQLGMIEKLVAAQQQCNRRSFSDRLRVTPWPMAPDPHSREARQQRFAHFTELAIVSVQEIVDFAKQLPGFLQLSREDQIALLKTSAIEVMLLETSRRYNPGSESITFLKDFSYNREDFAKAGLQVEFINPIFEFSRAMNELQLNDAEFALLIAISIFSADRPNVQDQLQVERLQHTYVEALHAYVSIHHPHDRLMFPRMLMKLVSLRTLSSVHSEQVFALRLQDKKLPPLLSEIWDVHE
Summary of the method: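 HepG2 cells were transiently transfected with multiplexed reporter units driven by chimeric LXRa–GAL4 fusion proteins, then dosed for 24 h. Reporter mRNA was quantified by RT-PCR, fluorescent labelling and capillary electrophoresis; gain of signal fitted against DMSO baseline.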

[9] = biological target: Estrogen-related receptor gamma (Homo sapiens) (UniProt P62508); assay: ATG_ERRg_TRANS: Attagene TRANS-FACTORIAL HepG2 Assay for human Estrogen-Related Receptor gamma (ERRg) (AID 2282977); conditions: HepG2 Attagene TRANS reporter, ERRg transactivation;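 also: hits increase reporter signal over DMSO so potencies reflect activators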
Sequence of Estrogen-related receptor gamma (Homo sapiens) (P62508 whole entry, looked up, the tested form may be a part): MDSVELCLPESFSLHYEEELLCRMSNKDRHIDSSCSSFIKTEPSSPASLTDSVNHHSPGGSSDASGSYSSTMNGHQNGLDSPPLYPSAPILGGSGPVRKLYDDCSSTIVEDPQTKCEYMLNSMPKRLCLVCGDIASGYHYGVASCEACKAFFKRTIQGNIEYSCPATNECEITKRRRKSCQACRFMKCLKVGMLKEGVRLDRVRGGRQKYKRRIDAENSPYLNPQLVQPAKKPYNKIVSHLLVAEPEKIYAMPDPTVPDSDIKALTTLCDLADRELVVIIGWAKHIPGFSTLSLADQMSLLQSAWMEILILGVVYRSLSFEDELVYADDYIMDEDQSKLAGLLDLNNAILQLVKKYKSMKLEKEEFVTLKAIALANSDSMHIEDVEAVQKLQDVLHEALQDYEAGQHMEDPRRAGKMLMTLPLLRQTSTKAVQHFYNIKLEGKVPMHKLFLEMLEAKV
Summary of the method: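 Readout: fluorescent reporter-mRNA fragments resolved by capillary electrophoresis after RT-PCR and HpaI cut. Cells: transiently transfected HepG2 carrying GAL4-UAS reporters driven by exogenous NR-Gal4 chimeras, dosed 24 h. Activity fitted upward relative to DMSO baseline.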

[10] = ATG_M_06_TRANS: Attagene TRANS-FACTORIAL HepG2 Assay for M06 Transcription Factor (Internal Marker) (AID 2282983); conditions: HepG2 Attagene TRANS M06 internal marker reporter
Summary of the method: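 In this multiplexed HepG2 system, compounds are incubated 24 h with cells carrying GAL4-UAS reporter units. Reporter RNA is amplified and resolved by capillary electrophoresis, and induction is scored against DMSO.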

Measured: AC50

CCCCC(CC)COC(=O)c1ccccc1C(=O)O (stereo not drawn)
inactive: [1] | [2] | [8] | [3] | [5] | [7]

COc1nc(C)nc(NC(=O)NS(=O)(=O)c2ccccc2OCCCl)n1
inactive: [1] | [9] | [2] | [3] | [4] | [6] | [7]
active: [8] 17.1 µM | [3] 25.6 µM

N[C@@H](Cc1cc(I)c(Oc2ccc(O)c(I)c2)c(I)c1)C(=O)O
active: [6] 25.8 µM
inactive: [1] | [2] | [8] | [3] | [4] | [5] | [6] | [7]

COC(=O)c1cccc(C)c1S(=O)(=O)NC(=O)Nc1nc(OCC(F)(F)F)nc(N(C)C)n1
not listed: [1] | [4] | [10]
inactive: all other assays above

COC(=O)c1ccc(CNS(C)(=O)=O)cc1S(=O)(=O)NC(=O)Nc1nc(OC)cc(OC)n1
not listed: [1] | [5] | [6]
inactive: all other assays above

CC1(C)C(C=C(Cl)Cl)C1C(=O)OCc1cccc(Oc2ccccc2)c1 (stereo not drawn)
not listed: [5] | [9] | [10]
inactive: all other assays above

CC(C)CCCCCCc1ccc(O)cc1
active: [2] 42.2 µM | [8] 11.1 µM | [3] 51.1 µM | [5] 53.4 µM | [6] 11.1 µM
inactive: [1] | [2] | [8] | [3] | [4] | [5] | [6] | [7]

CN(C)C(=O)Nc1ccc(Cl)c(Cl)c1
not listed: [1] | [10]
inactive: all other assays above

CCN(Cc1c(F)cccc1Cl)c1c([N+](=O)[O-])cc(C(F)(F)F)cc1[N+](=O)[O-]
not listed: [2] | [8] | [10]
inactive: all other assays above

OB(O)O
not listed: [1] | [10]
inactive: all other assays above

Oc1ccc(C(c2ccc(O)cc2)C(Cl)(Cl)Cl)cc1
inactive: [1] | [2] | [8] | [3] | [5] | [7]

CC(C)(c1ccc(O)cc1)c1ccc(O)cc1
active: [6] 44 µM
inactive: [1] | [9] | [8] | [3] | [4] | [5] | [6] | [7]

CC(=O)S[C@@H]1CC2=CC(=O)CC[C@]2(C)[C@H]2CC[C@@]3(C)[C@@H](CC[C@@]34CCC(=O)O4)[C@H]12
not listed: [9] | [10]
inactive: all other assays above

CCN(CC)C(=O)c1cccc(C)c1
not listed: [6] | [10]
inactive: all other assays above

C=CCOC(Cn1ccnc1)c1ccc(Cl)cc1Cl (stereo not drawn)
not listed: [8] | [9] | [10]
inactive: all other assays above

CCOC(=O)C(C)Oc1ccc(Oc2nc3ccc(Cl)cc3o2)cc1 (stereo not drawn)
not listed: [1] | [5] | [10]
inactive: all other assays above

CCCCC(CC)CN1C(=O)C2C3C=CC(C3)C2C1=O (stereo not drawn)
not listed: [9] | [10]
inactive: all other assays above

COCCO
inactive: [1] | [8] | [3] | [4] | [5] | [7]

O=C(c1ccccc1)C1CCCCC1
not listed: [4] | [9] | [10]
inactive: all other assays above

C#C[C@]1(O)CC[C@H]2[C@@H]3CCC4=CC(=O)CC[C@@H]4[C@H]3CC[C@@]21CC
not listed: [4] | [9] | [10]
inactive: all other assays above

c1ccc2[nH]c(-c3cscn3)nc2c1
active: [8] 27.2 µM
not listed: [9] | [10]
inactive: all other assays above

Cc1nn(C)c(Oc2ccccc2)c1C=NOCc1ccc(C(=O)OC(C)(C)C)cc1
inactive: [9] | [4] | [5] | [6] | [7]
active: [8] 1.31 µM | [3] 1.88 µM

CCC(C)OC(=O)N1CCCCC1CCO (stereo not drawn)
inactive: [9] | [8] | [3] | [4] | [6] | [7]

CC(=O)[C@H]1CC[C@H]2[C@@H]3CCC4=CC(=O)CC[C@]4(C)[C@H]3CC[C@]12C
inactive: [1] | [8] | [3] | [5] | [6] | [7]
active: [1] 158 µM | [5] 125 µM

c1ccc(Nc2ccccc2)cc1
inactive: [9] | [8] | [3] | [4] | [5] | [7]

C[C@]12CC[C@@H]3c4ccc(O)cc4C[C@@H](CCCCCCCCCS(=O)CCCC(F)(F)C(F)(F)F)[C@H]3[C@@H]1CC[C@@H]2O (stereo partly drawn)
not listed: [10]
inactive: all other assays above

CCSC(=O)N(CC(C)C)CC(C)C
inactive: [9] | [2] | [3] | [5] | [6] | [7]

COC(=O)c1c(Cl)nn(C)c1S(=O)(=O)NC(=O)Nc1nc(OC)cc(OC)n1
not listed: [1] | [6] | [10]
inactive: all other assays above

CSC(=O)c1cccc2nnsc12
inactive: [1] | [2] | [3] | [5] | [6] | [7]

CCCOC(=O)c1ccc(C(=O)OCCC)nc1
not listed: [1] | [9] | [10]
inactive: all other assays above

S=C([S-])NCCNC(=S)[S-].[Mn+2]
inactive: [2] | [8] | [3] | [4] | [7]

CCOC(=O)C(C)Oc1ccc(Oc2cnc3cc(Cl)ccc3n2)cc1 (stereo not drawn)
inactive: [2] | [8] | [3] | [6] | [7]

CCOC(=O)COc1cc(-n2ncc(C(F)(F)F)c(C)c2=O)c(F)cc1Cl
inactive: [8] | [3] | [7]

CCCN(CCC)C(=O)SCC
inactive: [2] | [8] | [3] | [4] | [5] | [7]

COC(=O)CSc1cc(N=c2sc(=O)n3n2CCCC3)c(F)cc1Cl
inactive: [2] | [8] | [3] | [7]

S=C(S)NCCNC(=S)S.[Mn+2].[S-]C([S-])=NCCN=C([S-])[S-].[Zn+2]
not listed: [1] | [9] | [10]
inactive: all other assays above

C#CCOC(=O)[C@@H](C)Oc1ccc(Oc2ncc(Cl)cc2F)cc1
inactive: [2] | [8] | [7]
active: [3] 1.16 µM

CCCCCCC(C)OC(=O)COc1nc(F)c(Cl)c(N)c1Cl (stereo not drawn)
inactive: [4] | [6] | [7]

CCCN(CCC)c1c([N+](=O)[O-])cc(C(F)(F)F)c(N)c1[N+](=O)[O-]
inactive: [9] | [8] | [3] | [4] | [7]

O=C(O)C1(C(=O)Nc2ccc(Cl)cc2Cl)CC1
inactive: [8] | [3] | [4] | [5] | [7]

O=C(Nc1ccc([N+](=O)[O-])cc1Cl)c1cc(Cl)ccc1O
inactive: [8] | [3] | [4] | [7]

O=C(c1ccc(O)cc1O)c1ccc(O)cc1O
not listed: [1] | [9] | [10]
inactive: all other assays above

C[C@]12C[C@H](O)[C@H]3[C@@H](CCC4=CC(=O)CC[C@@]43C)[C@@H]1CC[C@@H]2C(=O)CO
active: [2] 129 nM [middle of 4 runs]
inactive: [8] | [3] | [5] | [6] | [7]

COc1c(Cl)ccc(Cl)c1C(=O)O
inactive: [8] | [3] | [7]
active: [6] 59.2 µM

COC(=O)c1ccccc1S(=O)(=O)NC(=O)Nc1nc(OC(F)F)cc(OC(F)F)n1
inactive: [2] | [3] | [4] | [5] | [6] | [7]

N#CSCSc1nc2ccccc2s1
inactive: [2] | [8] | [3] | [4] | [5] | [6] | [7]
active: [4] 24.1 µM | [6] 11.6 µM

CCCCOCCOCCOCc1cc2c(cc1CCC)OCO2
inactive: [4] | [5] | [6] | [7]

CCC(O)=C1C(=O)CC(C(=O)O)CC1=O (stereo not drawn)
not listed: [1] | [4] | [9]
inactive: all other assays above

CC(C)(C)[C@@H](O)[C@@H](Cc1ccc(Cl)cc1)n1cncn1
inactive: [8] | [3] | [4] | [7]

CCOC(=O)NCCOc1ccc(Oc2ccccc2)cc1
inactive: [9] | [8] | [3] | [6] | [7]

CCNc1nc(N)nc(Cl)n1
inactive: [8] | [3] | [5] | [7]

COC(=O)c1ccccc1C(=O)O
inactive: [8] | [3] | [6] | [7]

CCCCOC(=O)C(C)Oc1ccc(Oc2ccc(C(F)(F)F)cn2)cc1 (stereo not drawn)
inactive: [8] | [3] | [4] | [5] | [6] | [7]
